Sampled rows, rich in hits. Any-hit rate of the full collection: about 19%.
ELG1 repair inh – inhibitors of ELG1-dependent DNA repair in HEK293T cells. HEK293T ELG1-luciferase reporter, luminescence, 16 h; DNA damage induced by 5-fluorouridine. Potency, µM (titrated, usually from 46.1 µM), without a hit: at the top dose activity change, negative = inhibition, most hits filed as inhibitors. 2.3% of 330,000 active; note: potency is the fitted concentration of half-maximal effect; nearly all actives have a fitted effect of over 55% in size
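DMSO vehicle served as the neutral condition. Each well held 2,000 cells given 5-fluorouridine plus compound; after 16 hr at 37 °C/5% CO2, ONE-Glo was added and luciferase measured 30 min later.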
DT40 TDP1 CPT – growth inhibition of DT40 Tdp1-/-;hTDP1 cells with camptothecin (screen for TDP1 inhibitors) | AID 686979 | chicken DT40 Tdp1-/-;hTDP1 cells + 20 nM CPT, ATP luminescence, 48 h | 12% of 420,000 active | Potency, µM (series often up to 46.2 µM), inactives show top-dose activity change, negative = growth inhibition, most hits filed as inhibitors; note: potency is the fitted concentration of half-maximal effect; nearly all actives have a fitted effect of over 55% in size
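Cell growth measured by CellTiter-Glo luminescence after a minimum 48 h, 37 C compound exposure with 20 nM CPT in Tdp1-knockout DT40 cells stably expressing hTDP1, seeded 400/well; qHTS titration format.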
HT1080-NT tox – kills 2HG-producing HT-1080-NT fibrosarcoma cells | HT-1080-NT fibrosarcoma viability, CellTiter-Glo ATP luminescence, 48 h | Potency, µM (doses to about 46.1 µM), for the others: top-dose activity, negative = less viability, most hits filed as cytotoxic | 1.6% of 360,000 active | AID 686970;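 note: NT is the 2HG producing partner of a matched IDH1 knockdown line; potency is the fitted concentration of half-maximal effect; 0% = DMSO-treated cells and -100% = media-only wells without cells; nearly all actives have a fitted effect of over 55% in size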
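HT-1080-NT; 750 cells/well; 5% FBS RPMI; 48 h compound, 37 degrees C; CellTiter-Glo luminescence; curve fitting and curve-class assignment.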
HT1080 IDH1KD tx – toxicity to HT-1080 IDH1 knockdown cells (counter line); HT-1080 IDH1 knockdown viability, ATP luminescence, 48 h; Potency, µM (top dose mostly 46.1 µM), without a hit: at the top dose activity, negative = toxicity, most hits filed as cytotoxic; 2% of 360,000 active; AID 686971;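 note: potency is the fitted concentration of half-maximal effect; 0% = DMSO wells and -100% = cell-free medium wells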
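Luminescent ATP read-out (CellTiter-Glo, 10 min at room temperature) after 48 h compound exposure at 37 °C gave viability of IDH1-knockdown HT-1080 cells. Activity was normalised to DMSO and cell-free wells, then fitted as concentration-response curves.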
DT40 TDP1 no CPT – qHTS for Inhibitors of human tyrosyl-DNA phosphodiesterase 1 (TDP1): qHTS in cells in absence of CPT; DT40 Tdp1-/- hTDP1 cells, no CPT, ATP luminescence, 48 h; Potency, µM (top dose mostly 46.2 µM), for inactives: at the top dose activity change, negative = growth inhibition, hits mostly inhibitors; 15% of 420,000 active; note: potency is the fitted concentration of half-maximal effect; nearly all actives have a fitted effect of over 55% in size
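Growth kinetics read by CellTiter-Glo luminescence after ≥48 hr at 37 °C. Cells: DT40 Tdp1-/- stably carrying human TDP1, 400 per well, compound exposure in the absence of CPT (DMSO vehicle).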
IL-1B inflam inh – inflammasome signaling inhibition, IL-1 beta readout; AID 743279; activity change, % at 57.5 µM; THP-1 LPS/ATP IL-1B secretion, AlphaLISA, 16 h; active compounds read low; 4.7% of 360,000 active; in the data active = activity change below about -50%; inconclusive = mostly about -30% to -49%
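Secreted IL-1B measured by AlphaLISA bead assay after 16 h compound exposure of THP-1 cells; compounds (final up to 57.5 uM) added 1 h before LPS (250 ng/mL) and ATP (1.25 mM) stimulation; lower signal means less secretion.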
* = called active by the depositor; ? = inconclusive; nt = no result given; ! = not active in a repeat. Unless noted, calls come from the whole dose curve; as a rule, active = well fitted curve in the direction sought with a large enough effect; inconclusive = small, poorly fitted or top-dose-only effect, or another doubt; inactive = no such curve, though single readings can be large; an effect the other way counts as inactive or inconclusive. Unless noted, % is set by controls: 0 for no effect and ±100 for the full control effect.

SMILES | ELG1 repair inh | DT40 TDP1 CPT | HT1080-NT tox | HT1080 IDH1KD tx | DT40 TDP1 no CPT | IL-1B inflam inh
O=C(CNC(=O)c1ccccc1Br)N/N=C/c1cc(Br)ccc1O | ? | 8.2µM* | ? | ? | 5.8µM* | 264
CCOC(=O)CSc1nc2c([nH]c3ccccc32)c(=O)n1-c1ccc(OC)cc1 | nt | -20% | nt | nt | ? | nt
CN(NS(=O)(=O)c1ccc(Cl)cc1)c1nc(C(F)(F)F)nc2ccccc12 | 23µM* | -1% | 0% | 7% | 13% | 26
CCOc1ccccc1C(=O)N[C@H](C(=O)OCC(=O)Nc1nnc(-c2ccccc2)o1)C(C)C | nt | 16% | 1% | -1% | -13% | 30
O=C(Nc1ccc(Cl)cc1)C(NS(=O)(=O)c1cccs1)c1ccccc1 (stereo unspecified) | nt | -17% | nt | nt | ? | nt
O=C(/C=C/c1ccc(S(=O)(=O)NCc2ccco2)cc1)NCc1ccccc1Cl | -8% | ? | ? | ? | 18µM* | ?
Cn1nc(C(=O)Nc2ccc(S(=O)(=O)N3CCCCC3)cc2)ccc1=O | 16µM* | ? | -17% | -10% | 21µM* | 12
Cc1ccccc1NC(=O)Nc1ccc(C(F)(F)F)cc1 | ? | 9.2µM* | -28% | ? | 8.2µM* | -10
CC(=O)Nc1cccc(NC(=O)c2cc(-c3ccccn3)nc3ccc(Cl)cc23)c1 | -2% | 3% | -2% | -3% | 3% | 16
Nc1cccc2c1C(=O)N(C(=O)/C=C/c1cccc(F)c1)C2=O | 0% | ? | 18µM* | 16µM* | ? | -70*
COc1ccc(CS(=O)c2nc(C)cc(C)c2S(C)(=O)=O)cc1 (stereo unspecified) | -3% | -2% | 3% | -2% | -6% | -1
COc1cc(C(=O)Nc2nc3ccccc3[nH]2)ccc1OC(F)F | ? | 21µM* | ? | ? | 15µM* | -20
Cc1noc(C)c1S(=O)(=O)Nc1ccc2c(c1)C(=O)N([C@H](C)CO)C[C@H](C)[C@@H](CN(C)S(=O)(=O)c1ccccc1)O2 | ? | 0% | 4% | 6% | 2% | 11
CC(C)(C)n1nnnc1C(c1cc2ccccc2o1)N(Cc1ccccc1)Cc1ccccc1 (stereo unspecified) | nt | ? | -9% | ? | ? | 13
CCOC(=O)c1cc(-c2ccccc2)sc1NC(=O)COC(=O)c1cccc(S(N)(=O)=O)c1 | 8% | ? | -21% | ? | 10µM* | -11
COc1cccc(CNC(=O)CCC2CCCN(C/C=C/c3ccccc3OC)C2)c1 (stereo unspecified) | -11% | ? | -14% | -22% | 23µM* | ?
COc1ccc(/C=N/N(C)C2=NS(=O)(=O)c3ccccc32)cc1 | 1% | 9% | 10% | -9% | -4% | -6
CCc1ccc(S(=O)(=O)Nc2ccc3c(c2)sc(=O)n3C)cc1 | nt | 21µM* | nt | nt | 15µM* | nt
CC(=O)N1CCC2(CC1)CN(C(=O)Nc1cccc(C#N)c1)C2 | nt | -1% | nt | nt | 5% | nt
CCN(CC)S(=O)(=O)c1ccc2oc(C(=O)N3CCc4ccccc4C3)c(C)c2c1 | ? | ? | 6% | 8% | 2.1µM* | -27
O=C1CN(C(=O)CN2CCN(S(=O)(=O)c3ccccc3F)CC2)c2ccccc2N1 | nt | -13% | -9% | 0% | ? | 21
CCOCCCNC(=O)C1CCN(S(=O)(=O)c2c(C)noc2/C=C\c2ccc(OC)cc2)CC1 | nt | -11% | 0% | 3% | 1% | 22
Cc1ccc(NC(=O)c2cc3c(=O)n(Cc4cccnc4)ccc3nc2C)cc1F | nt | -12% | nt | nt | -19% | nt
CCN1CCN(Cc2ccc(NC(=O)c3cc(NC(=O)c4cncc(-c5cccs5)c4)cc(OC)c3)cc2C(F)(F)F)CC1 | ? | 16µM* | ? | 18µM* | 7.3µM* | -104*!
NS(=O)(=O)c1ccc(NC(=O)c2ccc(S(=O)(=O)N3CCc4ccccc43)cc2)cc1 | 7% | ? | -15% | -22% | ? | 27
SMILES | ELG1 repair inh | DT40 TDP1 CPT | HT1080-NT tox | HT1080 IDH1KD tx | DT40 TDP1 no CPT | IL-1B inflam inh
C[C@H]1CN([C@@H](C)CO)C(=O)Cc2cc(NC(=O)Nc3ccccc3)ccc2O[C@H]1CN(C)Cc1ccccc1 | nt | 21µM* | -24% | ? | 21µM* | -72*
Cc1cc(C)cc(NC(=O)CN2C(=O)CCc3cc(S(=O)(=O)N4CCCCC4)ccc32)c1 | nt | 16µM* | nt | nt | ? | nt
COc1ccc(Cc2cc(NCc3ccccc3)c3ncn(C(C)C)c3c2)cc1 | ? | ? | ? | -22% | 21µM* | -15
CC(N)C(=O)NC(C(=O)NC(C)C(=O)Nc1cccc2ccccc12)C(C)C (stereo unspecified) | nt | -17% | 0% | 8% | -5% | 30
Cc1ccc(NC(=S)N(CCN2CCCCC2)Cc2ccco2)cc1 | 7% | ? | 15% | 11% | 16µM* | ?
O=C(CCn1cccn1)NCc1ccc(Cl)cc1 | nt | 2% | nt | nt | 0% | nt
CCCCN(CC)CCCNC(=O)c1ccc2c(c1)N(Cc1ccc(C)cc1)C(=O)c1ccccc1S2 | nt | 5.8µM* | nt | nt | 5.2µM* | nt
CCc1ccc(N2C=C(C(=O)OC)C(c3cccc4ccccc34)C(C#N)=C2N)cc1 (stereo unspecified) | nt | 13µM* | ? | ? | 8.2µM* | -10
C=C1C(=O)O[C@H]2C[C@H]1[C@@H](OC(C)=O)C/C(C)=C/CC/C(C)=C\CC[C@]2(C)O | nt | 2.6µM* | 13µM* | 16µM* | 2.9µM* | -113*
Cc1ccc(Cl)cc1N1CCN(C(=O)C2CCCN(S(=O)(=O)c3cnc[nH]3)C2)CC1 (stereo unspecified) | -8% | 15µM* | 16% | 8% | 23µM* | -3
O=C(Nc1c(C(=O)Nc2ccc(F)cc2)oc2ccccc12)c1ccccc1F | nt | ? | nt | nt | 21µM* | nt
CCN(CC(=O)Nc1ccc(NC(C)=O)cc1)C(=O)c1cccc(N2C(=O)c3ccccc3C2=O)c1 | nt | -6% | -1% | -2% | 19% | -3
COc1ccccc1CNC(=O)CCCCn1c(=O)c2ccccc2n(Cc2ccccc2F)c1=O | nt | 3.7µM* | nt | nt | 2.3µM* | nt
